# The sample as a whole holds a higher share of the strongest signals than the screen did.
# What was measured:
# Assay in all cases: glycan array binding signal (z-score within array); higher = stronger binding
# Details in all cases: glycan notation: IUPAC condensed, linker removed
# [1] = target: Fuc(a1-2)Gal(b1-3)GalNAc(a1-3)[Fuc(a1-2)]Gal(b1-4)GlcNAc
# How it was run: (§1)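 Glycan array binding is given as a within-array Z-score, which can be read as non-binding when negative. The arrays, 3228 of them, came from the Consortium for Functional Glycomics database and were retained only where the protein sequence was available. Z-scores were averaged across arrays of the same protein sequence at different concentrations or buffers and across linkers.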
# [2] = target: Fuc(a1-2)Gal(b1-3)GlcNAc
# How it was run: as §1
# [3] = target: Fuc(a1-2)Gal(b1-3)GlcNAc(b1-2)Man(a1-3)[Fuc(a1-2)Gal(b1-3)GlcNAc(b1-2)Man(a1-6)]Man(b1-4)GlcNAc(b1-4)GlcNAc
# How it was run: as §1
# [4] = target: Fuc(a1-2)Gal(b1-3)GlcNAc(b1-3)[Gal(b1-4)GlcNAc(b1-6)]Gal(b1-4)Glc
# How it was run: as §1
# [5] = target: Fuc(a1-2)Gal(b1-3)GlcNAc6S
# How it was run: as §1
# [6] = target: Fuc(a1-2)Gal(b1-4)GlcNAc(b1-2)Man(a1-3)[Fuc(a1-2)Gal(b1-4)GlcNAc(b1-2)Man(a1-6)]Man(b1-4)GlcNAc(b1-4)GlcNAc
# How it was run: as §1
# [7] = target: Fuc(a1-2)[Gal(a1-3)]Gal(b1-3)GlcNAc(b1-3)GalNAc
# How it was run: as §1
# [8] = target: Fuc(a1-2)[Gal(a1-3)]Gal(b1-4)GlcNAc(b1-2)Man(a1-3)[Fuc(a1-2)[Gal(a1-3)]Gal(b1-4)GlcNAc(b1-2)Man(a1-6)]Man(b1-4)GlcNAc(b1-4)GlcNAc
# How it was run: as §1
# [9] = target: Fuc(a1-2)[GalNAc(a1-3)]Gal(b1-4)GlcNAc(b1-6)GalNAc
# How it was run: as §1
# [10] = target: Fuc(a1-3)[Gal(b1-4)]GlcNAc
# How it was run: as §1
# [11] = target: Gal(a1-3)Gal(b1-4)GlcNAc(b1-2)Man
# How it was run: as §1
# [12] = target: Gal(a1-4)Gal(b1-3)GlcNAc(b1-2)Man(a1-3)[Gal(a1-4)Gal(b1-3)GlcNAc(b1-2)Man(a1-6)]Man(b1-4)GlcNAc(b1-4)GlcNAc
# How it was run: as §1
# [13] = target: Gal(a1-4)GlcNAc
# How it was run: as §1
# [14] = target: Gal(b1-3)Gal(b1-4)GlcNAc
# How it was run: as §1
# [15] = target: Gal(b1-3)GlcNAc(b1-3)Gal(b1-4)GlcNAc(b1-2)[Gal(b1-3)GlcNAc(b1-3)Gal(b1-4)GlcNAc(b1-6)]Man(a1-6)[Gal(b1-3)GlcNAc(b1-3)Gal(b1-4)GlcNAc(b1-2)Man(a1-3)]Man(b1-4)GlcNAc(b1-4)[Fuc(a1-6)]GlcNAc
# How it was run: as §1
# [16] = target: Gal(b1-3)[Fuc(a1-4)]GlcNAc(b1-2)Man(a1-3)[Gal(b1-3)[Fuc(a1-4)]GlcNAc(b1-2)Man(a1-6)]Man(b1-4)GlcNAc(b1-4)[Fuc(a1-6)]GlcNAc
# How it was run: as §1
# [17] = target: Gal(b1-4)Glc
# How it was run: as §1
# [18] = target: Gal(b1-4)GlcNAc(b1-3)Gal(b1-3)GalNAc
# How it was run: as §1
# [19] = target: Gal(b1-4)GlcNAc(b1-3)Gal(b1-3)GlcNAc
# How it was run: as §1
# [20] = target: Gal(b1-4)GlcNAc(b1-3)Gal(b1-4)GlcNAc(b1-3)Gal(b1-4)GlcNAc(b1-2)Man(a1-3)[Gal(b1-4)GlcNAc(b1-3)Gal(b1-4)GlcNAc(b1-3)Gal(b1-4)GlcNAc(b1-2)Man(a1-6)]Man(b1-4)GlcNAc(b1-4)[Fuc(a1-6)]GlcNAc
# How it was run: as §1
# [21] = target: Gal(b1-4)GlcNAc(b1-3)Gal(b1-4)GlcNAc(b1-3)Gal(b1-4)GlcNAc(b1-2)[Gal(b1-4)GlcNAc(b1-3)Gal(b1-4)GlcNAc(b1-3)Gal(b1-4)GlcNAc(b1-6)]Man(a1-6)[Gal(b1-4)GlcNAc(b1-3)Gal(b1-4)GlcNAc(b1-3)Gal(b1-4)GlcNAc(b1-2)Man(a1-3)]Man(b1-4)GlcNAc(b1-4)[Fuc(a1-6)]GlcNAc
# How it was run: as §1
# [22] = target: Gal(b1-4)GlcNAc(b1-3)Gal(b1-4)GlcNAc(b1-3)Gal(b1-4)GlcNAc(b1-3)Gal(b1-4)GlcNAc(b1-3)Gal(b1-4)GlcNAc(b1-2)[Gal(b1-4)GlcNAc(b1-3)Gal(b1-4)GlcNAc(b1-3)Gal(b1-4)GlcNAc(b1-3)Gal(b1-4)GlcNAc(b1-3)Gal(b1-4)GlcNAc(b1-6)]Man(a1-6)[Gal(b1-4)GlcNAc(b1-3)Gal(b1-4)GlcNAc(b1-3)Gal(b1-4)GlcNAc(b1-3)Gal(b1-4)GlcNAc(b1-3)Gal(b1-4)GlcNAc(b1-2)Man(a1-3)]Man(b1-4)GlcNAc(b1-4)[Fuc(a1-6)]GlcNAc
# How it was run: as §1
# [23] = target: Gal4S(b1-4)GlcNAc
# How it was run: as §1
# [24] = target: Gal6P(b1-4)GlcNAc
# How it was run: as §1
# [25] = target: Gal6S(b1-3)GlcNAc6S
# How it was run: as §1
# [26] = target: GalNAc(b1-6)GalNAc
# How it was run: as §1
# [27] = target: GalNAc6S(b1-4)GlcNAc
# How it was run: as §1
binder,measurement,setting,value
Nc3LysM-2 (protein) AHVLQARQSVSCDFATAANTGDTCASFAAAWGITEAAFAKLNPGVSCPGNLIAGSEYCVIGTVSTGAPTTTKAATTSTTPPTTTTTTKATTLSTSTTSVSPTGPSPQMPSITSTCNKFYQVQSGDGCWSIEQAQGVSASDFMAWNKAVDAQCDNLWLGYYVCVGVKGGSSPPPTTTTKPASSSAPTPQMPNTVSNCKKFHKVVSGDGCWAIEQAAGISASDFAKWNPYVDAACDNLWLGYYVCIGV,glycan array binding signal (z-score),[1],-0.746
same,glycan array binding signal (z-score),[2],0.966
same,glycan array binding signal (z-score),[3],-0.335
same,glycan array binding signal (z-score),[4],0.735
same,glycan array binding signal (z-score),[5],-1.29
same,glycan array binding signal (z-score),[6],2.21
same,glycan array binding signal (z-score),[7],-0.745
same,glycan array binding signal (z-score),[8],2.78
same,glycan array binding signal (z-score),[9],-1.2
same,glycan array binding signal (z-score),[10],-0.073
same,glycan array binding signal (z-score),[11],-0.456
same,glycan array binding signal (z-score),[12],-0.185
same,glycan array binding signal (z-score),[13],0.991
same,glycan array binding signal (z-score),[14],-0.043
same,glycan array binding signal (z-score),[15],2.73
same,glycan array binding signal (z-score),[16],0.856
same,glycan array binding signal (z-score),[17],-0.252
same,glycan array binding signal (z-score),[18],-1.18
same,glycan array binding signal (z-score),[19],0.13
same,glycan array binding signal (z-score),[20],2.69
same,glycan array binding signal (z-score),[21],5.8
same,glycan array binding signal (z-score),[22],2.29
same,glycan array binding signal (z-score),[23],-1.15
same,glycan array binding signal (z-score),[24],-0.044
same,glycan array binding signal (z-score),[25],-1.34
same,glycan array binding signal (z-score),[26],0.877
same,glycan array binding signal (z-score),[27],0.893

# — the supplement of paper PMC8728848
